According to PubChem BioAssay (NCATS):
Records with an inconclusive call do not appear. A call without a number means that no potency is given here. Active and inactive are the calls of the source. Unless noted, calls come from the whole dose curve.

Key:
[1] = molecular target: Alpha-galactosidase (Coffea arabica) (UniProt Q42656); experiment: Counterscreen for Glucocerebrosidase Inhibitors: qHTS Assay for Coffee Bean alpha-Galactosidase at pH 4.5 (AID 957; active = well fitted curve in the direction sought with a large enough effect; an effect the other way counts as inactive or inconclusive)
Chain of Alpha-galactosidase (Coffea arabica) (Q42656 whole entry, looked up): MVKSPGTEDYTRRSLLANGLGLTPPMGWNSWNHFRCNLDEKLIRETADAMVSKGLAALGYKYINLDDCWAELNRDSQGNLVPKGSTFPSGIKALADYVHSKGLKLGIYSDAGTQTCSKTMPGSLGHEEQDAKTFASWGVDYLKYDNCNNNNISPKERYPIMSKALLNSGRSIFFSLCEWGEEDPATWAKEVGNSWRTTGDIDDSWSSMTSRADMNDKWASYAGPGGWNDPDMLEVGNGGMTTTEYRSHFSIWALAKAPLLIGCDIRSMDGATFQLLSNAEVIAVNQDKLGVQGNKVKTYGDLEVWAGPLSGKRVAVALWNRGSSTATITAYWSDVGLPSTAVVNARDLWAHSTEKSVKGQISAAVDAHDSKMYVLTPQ
Summary of the method: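 Green coffee bean enzyme (2 nM final) was incubated with compounds (0.7 nM to 77 uM) and 4-methylumbelliferyl alpha-D-galactopyranoside (80 uM final) in 50 mM citric acid, 0.005% Tween-20, pH 4.5, 20 min at room temperature; AC50 from Hill fits.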

[2] = molecular target: Alpha-galactosidase (Coffea arabica) (UniProt Q42656); experiment: Counterscreen for Glucocerebrosidase Inhibitors: qHTS Assay for Coffee Bean alpha-Galactosidase at pH 5.9 (AID 998; active = well fitted curve in the direction sought with a large enough effect; an effect the other way counts as inactive or inconclusive)
Summary of the method: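 Green coffee bean enzyme (2 nM) with 4-methylumbelliferyl alpha-D-galactopyranoside (80 uM) in 50 mM citric acid, 0.005% Tween-20, pH 5.9, 20 min at room temperature; compounds 0.7 nM–77 uM. Stopped at pH 10, fluorescence Ex365/Em440; Hill-fit AC50.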

[3] = Inducers of the Endoplasmic Reticulum Stress Response (ERSR) in human glioma: Validation (AID 504836; active = well fitted curve in the direction sought with a large enough effect; an effect the other way counts as inactive or inconclusive)
Summary of the method: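 Stably transfected U87-MG glioma cells carrying a GRP78-based luciferase sensor; 16 h compound incubation. Luminescence end-point read 10 min after Bright-Glo addition at room temperature.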

[4] = qHTS for Inhibitors of the Functional Ribonucleoprotein Complex (vRNP) of Lymphocytic Choriomeningitis Arenaviruses (LCMV): Viability assay - alamar blue signal for LCMV Primary Screen (AID 1347085; calls by dose curve; tested in HEK293 reporter line; note: nearly all actives have a fitted effect of over 80% in size; note: potency is the fitted concentration of half-maximal effect)
[5] = molecular target: Nucleoprotein (Lymphocytic choriomeningitis virus (strain Armstrong)) (UniProt P09992); experiment: qHTS for Inhibitors of the Functional Ribonucleoprotein Complex (vRNP) of Lymphocytic Choriomeningitis Arenaviruses (LCMV): LCMV Primary Screen - GLuc reporter signal (AID 1347086); note: nearly all actives have a fitted effect of over 70% in size; note: potency is the fitted concentration of half-maximal effect
Chain of Nucleoprotein (Lymphocytic choriomeningitis virus (strain Armstrong)) (P09992 whole entry, looked up): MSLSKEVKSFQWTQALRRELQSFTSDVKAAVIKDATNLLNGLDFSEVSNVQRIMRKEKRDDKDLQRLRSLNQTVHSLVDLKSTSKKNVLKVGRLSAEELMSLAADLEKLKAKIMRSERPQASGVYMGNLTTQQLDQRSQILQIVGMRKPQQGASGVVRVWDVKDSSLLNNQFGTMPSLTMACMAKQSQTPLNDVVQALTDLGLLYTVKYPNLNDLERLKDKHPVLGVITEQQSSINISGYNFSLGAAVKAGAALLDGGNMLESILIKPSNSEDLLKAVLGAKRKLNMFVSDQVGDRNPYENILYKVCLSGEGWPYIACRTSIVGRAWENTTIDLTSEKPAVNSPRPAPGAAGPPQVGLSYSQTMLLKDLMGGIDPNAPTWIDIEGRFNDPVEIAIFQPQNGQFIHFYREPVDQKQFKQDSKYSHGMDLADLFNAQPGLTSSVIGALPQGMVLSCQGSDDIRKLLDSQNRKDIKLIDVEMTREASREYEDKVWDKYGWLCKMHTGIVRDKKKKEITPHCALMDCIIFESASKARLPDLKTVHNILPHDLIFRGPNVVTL

[6] = Primary qHTS to identify inhibitors of SARS-CoV-2 cell entry (AID 1645846); conditions: activity change, negative = inhibition: at 57.1 µM (top of the series) unless noted; note: nearly all actives have a fitted effect of over 45% in size; note: potency is the fitted concentration of half-maximal effect
Summary of the method: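 HEK293-ACE2 (Expi293F, stable hACE2), 1500 cells/well, o/n 37C; cpd 23 nL pin, 1 h; MLV-PP w/ SARS-CoV-2-S (Wuhan-Hu-1, Δ19 C-term); 48 h 37C; Bright-Glo luminescence; normalized vs S-PP and bald PP.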

[7] = Primary qHTS for inhibitors of SARS-S pseudo-typed particle cell entry (AID 1479145); note: nearly all actives have a fitted effect of over 45% in size
[8] = Primary qHTS for Huh7 cytotoxicity: counterscreen for inhibitors of MERS-S pseudotyped particle cell entry (AID 1479147); conditions: outcome: dose series up to 57.1 µM unless noted
[9] = Primary qHTS for inhibitors of MERS-S pseudo-typed particle cell entry (AID 1479149); note: nearly all actives have a fitted effect of over 60% in size
[10] = Primary qHTS for Vero E6 cytotoxicity: counterscreen for inhibitors of SARS-S pseudo-typed particle cell entry (AID 1479150); conditions: outcome: dose series up to 57.1 µM unless noted
[11] = Cytotoxicity counterscreen for inhibitors of SARS-CoV-2 cell entry (AID 1645845); note: nearly all actives have a fitted effect of over 50% in size
Summary of the method: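 HEK293-ACE2 cells (Expi293F stably expressing human ACE2) seeded overnight, then compound for 1 h plus 48 h at 37C. Viability as ATP content by luminescence; normalized to wells with cells and media-only wells.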

[12] = Confirmatory qHTS to identify inhibitors of SARS-CoV-2 cell entry (AID 1645844); note: potency is the fitted concentration of half-maximal effect; nearly all actives have a fitted effect of over 45% in size
Summary of the method: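 HEK293-ACE2 cells were pretreated 1 h with compound, then infected with MLV-based pseudoparticles bearing C-terminally truncated Wuhan-Hu-1 spike for 48 h at 37C; luciferase luminescence normalized to spike PP and bald PP wells.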

[13] = VSVG counterscreen qHTS to identify inhibitors of SARS-CoV-2 cell entry (AID 1645847); note: potency is the fitted concentration of half-maximal effect; nearly all actives have a fitted effect of over 65% in size
Summary of the method: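 Expi293F/hACE2 cells, overnight plating; cpd 1 h, 37C/5% CO2; + VSV-G PP (MLV pseudotyping), 48 h; supernatant removed, Bright-Glo luciferase read. Norm: VSV-G PP and bald PP wells.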

[14] = Confirmatory qHTS for VERO E6 Cytotoxicity Assay: Counterscreen for SARS-CoV-2 CPE Assay (AID 1508605); note: nearly all actives have a fitted effect of over 60% in size
[15] = qHTS profiling of the MIPE4 collection as inhibitors of Plasmodium falciparum (3D7) proliferation (AID 743344; call rule not given here); conditions: P. falciparum 3D7 in erythrocytes, SYBR Green DNA fluorescence, 72 h; at 28.5 µM (top of the series) unless noted
Summary of the method: (§1)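 Erythrocytes infected with P. falciparum (0.3% parasitemia, 2.5% hematocrit) incubated with compounds 72 h at 37 C, 5% CO2. Lysis with saponin/Triton buffer containing SYBR Green I, overnight at room temperature in the dark; DNA fluorescence (485/535 nm) normalised to 0.29 uM artemisinin and DMSO.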

[16] = qHTS profiling of the MIPE4 collection as inhibitors of Plasmodium falciparum (DD2) proliferation (AID 743345; call rule not given here); conditions: P. falciparum Dd2 in erythrocytes, SYBR Green DNA, 72 h; at 28.5 µM (top of the series) unless noted
Summary of the method: as §1

[17] = qHTS profiling of the MIPE4 collection as inhibitors of Plasmodium falciparum (DD2) proliferation (Rep 2) (AID 743346; call rule not given here); conditions: P. falciparum Dd2 in erythrocytes, SYBR Green DNA, 72 h; at 28.5 µM (top of the series) unless noted
Summary of the method: as §1

[18] = High Content Imaging Cell-Based qHTS for Inhibitors of the mTORC1 Signaling Pathway in MEF (Tsc2-/-, p53-/-) Cells (AID 2666; active = well fitted curve in the direction sought with a large enough effect; an effect the other way counts as inactive or inconclusive;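 note: percent of cells scored positive for phospho-rpS6 Ser235/236 immunostaining by imaging; potency is the fitted concentration of half-maximal effect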)
Summary of the method: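 Phospho-rpS6 (Ser235/236) immunofluorescence, normalized and scored as % positive cells using rapamycin and DMSO controls, was read in empty-vector Tsc2-/-, p53-/- MEFs after 24 h compound exposure at 37 C; propidium iodide counted cells.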

[19] = High Content Imaging Cell-Based qHTS for Inhibitors of the mTORC1 Signaling Pathway in MEF Cells (AID 2667; active = well fitted curve in the direction sought with a large enough effect; an effect the other way counts as inactive or inconclusive; note: potency is the fitted concentration of half-maximal effect)
Summary of the method: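 WT MEFs (Tsc2-/-, p53-/- re-expressing Tsc2), in DMEM + 10% FBS, were treated with compound for 24 h at 37 C. Cells were then fixed and stained for phospho-rpS6 Ser235/236 with propidium iodide as cell count. Values are % positive cells, with thresholds set against rapamycin-treated cells.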

[20] = Validation screen for inhibitors of Lassa infection (AID 463096); note: potency is the fitted concentration of half-maximal effect
[21] = molecular target: M-phase phosphoprotein 8 (Homo sapiens) (UniProt Q99549); experiment: qHTS Validation Assay for Inhibitors for MPP8 Chromodomain Interactions with Methylated Histone Tails (AID 488949; active = well fitted curve in the direction sought with a large enough effect; an effect the other way counts as inactive or inconclusive;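 note: AlphaScreen signal from MPP8 chromodomain bound to biotinylated H3K9me3 peptide; top concentration of the series differs between compounds; nearly all actives have a fitted effect of over 55% in size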)
Chain of M-phase phosphoprotein 8 (Homo sapiens) (Q99549 whole entry, looked up): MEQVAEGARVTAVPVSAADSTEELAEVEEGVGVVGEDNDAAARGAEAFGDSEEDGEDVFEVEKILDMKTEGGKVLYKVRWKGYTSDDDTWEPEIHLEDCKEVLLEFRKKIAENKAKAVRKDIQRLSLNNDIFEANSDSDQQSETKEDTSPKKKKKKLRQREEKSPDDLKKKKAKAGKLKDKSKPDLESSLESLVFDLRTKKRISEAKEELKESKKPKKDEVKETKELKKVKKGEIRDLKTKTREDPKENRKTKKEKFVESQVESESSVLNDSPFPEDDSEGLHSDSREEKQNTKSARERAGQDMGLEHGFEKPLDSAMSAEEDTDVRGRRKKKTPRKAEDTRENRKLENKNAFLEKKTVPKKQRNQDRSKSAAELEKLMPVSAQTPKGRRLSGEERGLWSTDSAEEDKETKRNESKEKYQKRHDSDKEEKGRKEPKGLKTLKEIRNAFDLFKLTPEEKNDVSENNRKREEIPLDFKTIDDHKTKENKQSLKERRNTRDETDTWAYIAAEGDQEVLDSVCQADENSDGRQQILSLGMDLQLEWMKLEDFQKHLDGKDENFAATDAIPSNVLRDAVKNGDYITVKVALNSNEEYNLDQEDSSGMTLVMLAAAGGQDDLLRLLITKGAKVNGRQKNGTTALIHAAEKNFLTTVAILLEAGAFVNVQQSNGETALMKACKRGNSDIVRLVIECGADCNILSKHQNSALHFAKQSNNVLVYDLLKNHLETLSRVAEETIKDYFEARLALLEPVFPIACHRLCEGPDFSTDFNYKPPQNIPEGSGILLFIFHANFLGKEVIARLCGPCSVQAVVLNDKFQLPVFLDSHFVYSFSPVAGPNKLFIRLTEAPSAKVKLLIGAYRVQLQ
Summary of the method: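 AlphaScreen read-out: streptavidin donor and nickel chelate acceptor beads (final 10 ug/mL), 30 min in the dark at RT. Complex of 50 nM MPP8 and 50 nM b-H3(1-18)K9me3 peptide had been exposed to compounds for 30 min beforehand.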

[22] = molecular target: Glutaminase kidney isoform, mitochondrial (Homo sapiens) (UniProt O94925); experiment: qHTS for Inhibitors of Glutaminase (GLS): LOPAC Validation (AID 624146; active = well fitted curve in the direction sought with a large enough effect; an effect the other way counts as inactive or inconclusive;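 note: glutamate product detected by oxidase and peroxidase coupled Amplex red fluorescence gain; nearly all actives have a fitted effect of over 60% in size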)
Chain of Glutaminase kidney isoform, mitochondrial (Homo sapiens) (O94925 whole entry, looked up, canonical isoform): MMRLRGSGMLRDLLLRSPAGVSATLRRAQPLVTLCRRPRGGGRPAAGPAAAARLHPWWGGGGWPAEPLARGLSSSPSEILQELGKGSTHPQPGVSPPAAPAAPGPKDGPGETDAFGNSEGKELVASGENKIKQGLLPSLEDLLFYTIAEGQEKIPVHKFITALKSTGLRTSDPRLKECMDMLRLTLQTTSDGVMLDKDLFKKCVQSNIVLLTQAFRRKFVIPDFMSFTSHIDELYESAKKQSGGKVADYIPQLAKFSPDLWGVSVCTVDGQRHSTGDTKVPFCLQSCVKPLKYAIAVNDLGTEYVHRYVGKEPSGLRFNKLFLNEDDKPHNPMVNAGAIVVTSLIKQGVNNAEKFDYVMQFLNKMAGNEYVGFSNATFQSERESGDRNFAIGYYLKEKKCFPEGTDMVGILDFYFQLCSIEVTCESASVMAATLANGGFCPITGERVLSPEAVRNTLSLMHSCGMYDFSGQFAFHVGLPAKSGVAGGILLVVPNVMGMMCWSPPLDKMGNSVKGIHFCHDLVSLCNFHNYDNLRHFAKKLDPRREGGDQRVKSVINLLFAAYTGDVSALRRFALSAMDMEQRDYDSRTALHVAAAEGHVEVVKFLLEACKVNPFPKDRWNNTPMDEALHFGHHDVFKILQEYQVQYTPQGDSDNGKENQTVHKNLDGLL
Summary of the method: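 hKGA in 45 mM KH2PO4 pH 8.2, 0.02% Tween-20 with pin-transferred compounds; 1 mM L-glutamine (stock) plus glutamate oxidase/HRP/Amplex Red coupling added. Fluorescence read initially and after 30 min at RT.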

O=C1Cc2c([nH]c3ccc(Br)cc23)-c2ccccc2N1
outcome [1]: inactive | outcome [2]: inactive | outcome [3]: inactive | Potency [4]: inactive | Potency [5]: inactive

Cc1ccc(O)c(N=Nc2ccccc2)n1
outcome [1]: inactive | outcome [2]: inactive | outcome [3]: inactive | Potency [4]: inactive | Potency [5]: inactive

COc1cc2c(NC3CCN(C(C)C)CC3)nc(C3CCCCC3)nc2cc1OCCCN1CCCC1
Potency [4]: 38.5 µM (active) | Potency [6]: 8.91 µM (active)

CCCCC[C@H]1CCCCC[C@@H](O)C[C@H](O)[C@H](O)/C=C/C(=O)O1
Potency [4]: inactive

CC(=O)OC[C@@H]1O[C@@H](n2ccc(=O)[nH]c2=O)[C@H](OC(C)=O)[C@H]1OC(C)=O
Potency [4]: 4.85 µM (active) | Potency [5]: 7.69 µM (active) | Potency [7]: inactive | outcome [8]: inactive | Potency [9]: inactive | outcome [10]: inactive | Potency [11]: inactive | activity change, negative = inhibition [6]: -39.7%

CC(=O)O[C@H]1[C@H]2O[C@]23[C@@H]2CC[C@]4(O)C[C@@H](O)CC[C@]4(C)C2CC[C@]3(C)[C@H]1c1ccc(=O)oc1 (stereo partly specified)
Potency [5]: 0.316 µM (active)

NC(=O)c1nnn(Cc2cc(Cl)c(C(=O)c3ccc(Cl)cc3)c(Cl)c2)c1N
Potency [4]: inactive | Potency [5]: inactive

O=C1OC[C@H](Cc2ccc3c(c2)OCO3)/C1=C\c1ccc2c(c1)OCO2
Potency [4]: inactive

CCCCCC(=O)N[C@@H](c1ccccc1)[C@@H](O)C(=O)O[C@H]1C[C@@]2(O)[C@@H](OC(=O)c3ccccc3)C3[C@](C)(C(=O)[C@H](OC(C)=O)C(=C1C)C2(C)C)[C@@H](O)C[C@H]1OC[C@@]31OC(C)=O (stereo partly specified)
Potency [4]: inactive | Potency [5]: inactive

CO[C@@H]1[C@@H](OC2OC(C)C(OC3CC(C)(O)C(OC(=O)CC(C)C)C(C)O3)C(N(C)C)C2O)[C@@H](CC=O)C[C@@H](C)C(=O)/C=C\C2O[C@H]2C[C@@H](C)OC(=O)C[C@H]1OC(C)=O (stereo partly specified)
Potency [4]: inactive | Potency [5]: inactive | outcome [8]: inactive | Potency [9]: inactive | outcome [10]: inactive | Potency [12]: 0.0152 µM (active) | Potency [6]: 28.2 µM (active) | Potency [13]: 17.1 µM (active)

CCOc1cc2c(c(F)c1OCC)C(=N)N(CC(=O)c1cc(N3CCOCC3)c(OC)c(C(C)(C)C)c1)C2
Potency [4]: 24.3 µM (active) | Potency [5]: 9.68 µM (active) | Potency [6]: 35.5 µM (active)

CC1(C)CC(=O)c2c(C(F)(F)F)nn(-c3ccc(C(N)=O)c(NC4CCC(OC(=O)CN)CC4)c3)c2C1 (stereo unspecified)
Potency [4]: 0.769 µM (active) | Potency [5]: 0.611 µM (active) | Potency [14]: inactive | activity change, negative = inhibition [6]: -89%

COc1ccc(C(=O)/C=C/c2ccc(OC)cc2OC)c(O)c1
Potency [4]: inactive | Potency [5]: inactive

COc1c(O)c2c(=O)cc(OC)c3c4c(OC)cc(=O)c5c(O)c(OC)c6c(c(c1C[C@@](C)(O)[C@H]6C(C)=O)c23)c54
Potency [4]: inactive

COc1ccc2cc1Oc1ccc(cc1)C[C@H]1c3cc(c(OC)cc3CCN1C)Oc1c(OC)c(OC)cc3c1[C@H](C2)N(C)CC3
parasite growth, % of DMSO control [15]: 31.2% | parasite growth remaining, % of DMSO control (lower = more inhibition) [16]: 72.6% | parasite growth, % of control (lower = inhibition) [17]: 50.7% | Potency [4]: inactive

CC12C(=O)OC(=O)C1(C)C1CCC2O1 (stereo unspecified)
Potency [18]: 9.27 µM (active) | Potency [19]: 4.65 µM (active) | Potency [20]: 10 µM (active) | Potency [21]: inactive | outcome [3]: inactive | outcome [22]: inactive | Potency [4]: 11.2 µM (active)
